# Reference: PubChem BioAssay (NCATS)
# Records with an inconclusive call do not appear. Entries that show only a call come without a potency. Calls of active or inactive are those of the source. Unless noted, the call rests on the fitted dose curve; in most records, active means well fitted curve in the direction sought with a large enough effect; inconclusive means small, poorly fitted or top-dose-only effect, or another doubt; inactive means no such curve, though single readings can be large; an effect the other way counts as inactive or inconclusive.
# Legend:
# [1] = target: D(1A) dopamine receptor (Homo sapiens) (UniProt P21728); assay: HTS Assay for Allosteric Agonists of the Human D1 Dopamine Receptor: Primary Screen for Potentiators (AID 488982)
# In short: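 Tetracycline-induced HEK293 Trex D1 cells with forced coupling to calcium, loaded with no-wash calcium dye; kinetic fluorescence read 180 s after compound addition for agonism, then a further 180 s after an EC20 dopamine challenge for potentiation.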
# [2] = target: D(1A) dopamine receptor (Homo sapiens) (UniProt P21728); assay: HTS Assay for Allosteric Agonists of the Human D1 Dopamine Receptor: Primary Screen for Antagonists (AID 488983);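 further: calcium flux response to an EC80 dopamine challenge measured with no-wash dye; nearly all actives have a fitted effect of over 65% in size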; further: potency means the concentration at half of the fitted maximal effect
# In short: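 Kinetic fluorescence at 1 cycle/sec tracked intracellular calcium in force-coupled, tetracycline-inducible HEK293 T-REx D1 cells. Loss of response to an EC80 dopamine dose, given 180 s after compound, marked antagonists.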
# [3] = Validation screen for small molecules that induce genotoxicity in human embryonic kidney (HEK293T) cells expressing luciferase-tagged ELG1 (AID 493106); further: potency means the concentration at half of the fitted maximal effect
# In short: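 Cells were dispensed at 2,000 per well, then 23 nL compound or DMSO was pinned in. After 16 hr at 37 °C and 5% CO2, ONE-Glo reagent was added. Luciferase activity was measured following 30 min at room temperature.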
# [4] = qHTS for Inhibitors of Cell Surface uPA Generation: Validation Assay (AID 493164);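 further: RAW 264.7 macrophage cells exposed to compound for 18 h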
# In short: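 ATP-Lite luminescence read-out: ATP remains high when uPA activity-dependent LF translocation into the cytoplasm is blocked. RAW 264.7 cells, 18 h compound exposure at 37 C; 7-point titration, 2.45 nM to 38.3 uM final.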
# [5] = target: Thyrotropin-releasing hormone receptor (Homo sapiens) (UniProt P34981); assay: qHTS for Small Molecule Agonists and Allosteric Enhancers of Human TRH Receptor: Validation Screen for Agonists (AID 493127;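 active means calcium activation more than 3 SD above the typical response in the agonist read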;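 further: intracellular calcium rise by fluo-8 fluorescence before TRH EC20 addition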); settings: TRH receptor agonist cell assay; at 2 µM; stronger effect = higher value
# In short: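 Compounds are added by online pintool to dye-loaded TRHR cells while fluorescence is recorded every second. A rise in calcium signal during the agonist read marks activation; a later 10 nM TRH addition (EC20) serves the separate enhancer mode.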
# [6] = target: Galactokinase (Homo sapiens) (UniProt P51570); assay: qHTS Validation Assay for Inhibitors of Human Galactokinase (GALK) (AID 493189)
# In short: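 GALK (5 nM) with 35 uM ATP and 100 uM galactose in HEPES pH 8.0 with MgCl2, NaCl, DTT and BSA. Reaction ran 1 h at room temperature. Residual ATP read by Kinase-Glo Plus luminescence.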
# [7] = Nrf2 qHTS screen for inhibitors: Validation (AID 493153; active means well fitted inhibition curve with a large enough effect in the main read-out, with a control signal flat, not every such curve was filed as active; further: potency means the concentration at half of the fitted maximal effect); settings: Potency: luciferase luminescence; viability change: measured here: cytotoxicity max response
# In short: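 A549 ARE_Fluc, 5% FBS OPTI-MEM; cpd titration, 18-24 h, 37°C/5% CO2. Read 1: CellTiter-Fluor (Ex 405/Em 525), cytotox. Read 2: luciferase lum, Nrf2 activity.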
# [8] = target: ATPase family AAA domain-containing protein 5 (Homo sapiens) (UniProt Q96QE3); assay: Validation screen for small molecules that inhibit ELG1-dependent DNA repair in human embryonic kidney (HEK293T) cells expressing luciferase-tagged ELG1 (AID 493107); further: nearly all actives have a fitted effect of over 70% in size; further: potency means the concentration at half of the fitted maximal effect
# In short: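 Cells are dispensed in 1536-well format, then 5-fluorouridine and compound are pinned in. After a 16 hr incubation at 37 °C and 5% CO2, ONE-Glo is added and luciferase measured on a CCD imager.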
# Sequence of Galactokinase (Homo sapiens) (P51570 whole entry, looked up): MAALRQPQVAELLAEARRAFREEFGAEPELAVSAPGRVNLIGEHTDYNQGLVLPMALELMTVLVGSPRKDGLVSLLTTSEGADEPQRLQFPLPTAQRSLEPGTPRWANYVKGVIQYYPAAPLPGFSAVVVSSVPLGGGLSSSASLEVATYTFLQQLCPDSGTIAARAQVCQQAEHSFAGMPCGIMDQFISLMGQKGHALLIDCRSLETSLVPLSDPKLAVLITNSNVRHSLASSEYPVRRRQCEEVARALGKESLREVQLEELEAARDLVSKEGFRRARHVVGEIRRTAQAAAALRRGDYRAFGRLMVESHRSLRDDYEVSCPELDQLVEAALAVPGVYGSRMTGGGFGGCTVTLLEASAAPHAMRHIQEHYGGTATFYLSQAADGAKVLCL
# Sequence of Thyrotropin-releasing hormone receptor (Homo sapiens) (P34981 whole entry, looked up): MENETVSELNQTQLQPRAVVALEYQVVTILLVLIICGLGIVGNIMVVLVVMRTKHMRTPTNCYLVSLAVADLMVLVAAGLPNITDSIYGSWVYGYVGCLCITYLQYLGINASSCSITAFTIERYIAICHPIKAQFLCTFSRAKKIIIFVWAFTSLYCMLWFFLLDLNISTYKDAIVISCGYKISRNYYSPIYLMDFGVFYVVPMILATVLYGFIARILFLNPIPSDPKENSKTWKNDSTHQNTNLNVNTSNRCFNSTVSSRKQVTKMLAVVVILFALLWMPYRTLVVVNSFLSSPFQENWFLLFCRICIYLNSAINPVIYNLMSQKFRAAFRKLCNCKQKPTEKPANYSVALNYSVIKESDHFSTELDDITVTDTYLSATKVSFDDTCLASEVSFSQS
# Sequence of ATPase family AAA domain-containing protein 5 (Homo sapiens) (Q96QE3 whole entry, looked up, the tested form may be a part): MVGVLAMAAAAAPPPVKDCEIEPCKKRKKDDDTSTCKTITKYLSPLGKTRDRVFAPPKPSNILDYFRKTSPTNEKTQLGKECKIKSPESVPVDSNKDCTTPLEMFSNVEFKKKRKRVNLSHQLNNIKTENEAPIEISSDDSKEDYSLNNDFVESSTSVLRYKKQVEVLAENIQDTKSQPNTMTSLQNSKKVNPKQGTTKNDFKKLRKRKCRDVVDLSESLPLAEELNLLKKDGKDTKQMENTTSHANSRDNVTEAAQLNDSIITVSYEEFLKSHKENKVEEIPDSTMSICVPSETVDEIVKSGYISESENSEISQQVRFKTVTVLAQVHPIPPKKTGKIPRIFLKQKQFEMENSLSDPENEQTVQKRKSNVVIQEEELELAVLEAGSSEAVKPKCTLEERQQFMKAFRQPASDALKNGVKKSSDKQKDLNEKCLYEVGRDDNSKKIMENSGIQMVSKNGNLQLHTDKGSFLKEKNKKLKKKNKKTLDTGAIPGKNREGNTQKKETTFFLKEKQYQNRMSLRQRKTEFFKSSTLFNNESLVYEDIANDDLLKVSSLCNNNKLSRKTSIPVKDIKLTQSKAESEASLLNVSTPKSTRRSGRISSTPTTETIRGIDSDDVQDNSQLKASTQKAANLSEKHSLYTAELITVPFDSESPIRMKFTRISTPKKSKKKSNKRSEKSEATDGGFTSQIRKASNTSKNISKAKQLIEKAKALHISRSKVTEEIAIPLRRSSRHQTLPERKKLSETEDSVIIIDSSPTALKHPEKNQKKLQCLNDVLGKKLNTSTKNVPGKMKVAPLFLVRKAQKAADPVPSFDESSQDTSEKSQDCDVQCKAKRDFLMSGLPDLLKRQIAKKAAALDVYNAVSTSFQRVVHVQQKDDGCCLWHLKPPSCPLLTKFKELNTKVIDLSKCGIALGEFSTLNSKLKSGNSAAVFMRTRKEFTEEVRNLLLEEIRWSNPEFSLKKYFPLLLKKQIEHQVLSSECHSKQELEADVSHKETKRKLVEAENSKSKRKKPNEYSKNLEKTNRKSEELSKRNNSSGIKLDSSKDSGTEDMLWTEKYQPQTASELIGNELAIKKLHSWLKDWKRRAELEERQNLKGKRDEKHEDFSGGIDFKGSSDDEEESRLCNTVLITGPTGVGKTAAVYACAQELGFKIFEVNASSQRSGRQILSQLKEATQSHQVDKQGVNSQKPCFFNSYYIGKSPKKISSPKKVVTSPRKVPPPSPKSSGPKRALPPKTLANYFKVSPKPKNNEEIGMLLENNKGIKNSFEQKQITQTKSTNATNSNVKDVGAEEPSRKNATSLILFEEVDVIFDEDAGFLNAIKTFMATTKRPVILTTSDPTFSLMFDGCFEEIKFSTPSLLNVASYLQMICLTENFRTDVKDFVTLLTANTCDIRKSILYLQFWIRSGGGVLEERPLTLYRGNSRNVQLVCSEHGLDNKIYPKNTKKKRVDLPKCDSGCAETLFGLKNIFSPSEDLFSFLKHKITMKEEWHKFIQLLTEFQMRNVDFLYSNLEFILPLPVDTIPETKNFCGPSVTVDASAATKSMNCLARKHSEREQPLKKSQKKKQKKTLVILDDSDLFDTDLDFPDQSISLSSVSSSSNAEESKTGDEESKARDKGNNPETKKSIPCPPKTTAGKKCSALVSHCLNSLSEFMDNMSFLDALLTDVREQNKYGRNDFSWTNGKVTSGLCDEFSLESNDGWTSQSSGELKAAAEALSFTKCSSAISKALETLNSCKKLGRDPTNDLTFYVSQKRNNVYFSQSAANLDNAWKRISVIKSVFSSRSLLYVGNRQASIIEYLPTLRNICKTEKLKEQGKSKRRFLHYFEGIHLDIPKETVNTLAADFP
# Sequence of D(1A) dopamine receptor (Homo sapiens) (P21728 whole entry, looked up): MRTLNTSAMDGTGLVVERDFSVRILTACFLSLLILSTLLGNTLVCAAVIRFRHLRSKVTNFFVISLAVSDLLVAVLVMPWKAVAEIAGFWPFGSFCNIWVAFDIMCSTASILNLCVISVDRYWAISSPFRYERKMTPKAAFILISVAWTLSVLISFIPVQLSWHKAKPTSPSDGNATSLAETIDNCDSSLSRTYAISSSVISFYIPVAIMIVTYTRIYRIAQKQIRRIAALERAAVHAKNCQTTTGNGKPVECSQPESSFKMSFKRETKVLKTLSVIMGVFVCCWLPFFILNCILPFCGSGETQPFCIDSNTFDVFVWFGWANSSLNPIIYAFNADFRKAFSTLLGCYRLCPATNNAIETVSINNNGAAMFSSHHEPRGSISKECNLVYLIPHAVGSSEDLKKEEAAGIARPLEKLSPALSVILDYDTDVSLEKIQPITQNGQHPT
SMILES,Potency [1],Potency [2],Potency [3],outcome [4],activation [5],Potency [6],Potency [7],viability change [7] [%],Potency [8]
N.N.N.N.N.N.N.N.N.N.N.N.N.N.O.O.[Ru+4].[Ru+5].[Ru+5],inactive,inactive,inactive,inactive,–,–,–,–,–
COc1cc(OC)c(/C=C2/C(=O)Nc3ccccc32)c(OC)c1,inactive,inactive,–,inactive,1.38% (inactive),inactive,–,–,–
O=C(c1ccc(OCCCc2cnc[nH]2)cc1)C1CC1,inactive,inactive,–,inactive,–,–,inactive,-3.26,–
c1cnc2c(c1)ccc1cccnc12,inactive,inactive,–,inactive,–,inactive,–,–,6.51 µM (active)
Cc1nc2sccn2c(=O)c1CCN1CCC(=C(c2ccccc2)c2ccc(F)cc2)CC1,inactive,–,inactive,inactive,–,–,–,–,inactive
O=C1NC(=O)/C(=C/c2ccc3nccnc3c2)S1,inactive,inactive,–,inactive,–,–,–,–,–
CC(C)ON([C@@H](C(=O)NO)C(C)C)S(=O)(=O)c1ccc(-c2ccccc2)cc1,inactive,inactive,inactive,inactive,–,–,–,–,–
CNC(=O)[C@H]1O[C@@H](n2cnc3c(NCc4cccc(I)c4)ncnc32)[C@H](O)[C@@H]1O,inactive,inactive,–,inactive,–,–,–,–,–
CC(C)Cc1ccc([C@H](C)C(=O)O)cc1,inactive,inactive,inactive,inactive,–,–,inactive,6.18,–
COc1ccccc1N1CCN(CCN(C(=O)c2ccc(I)cc2)c2ccccn2)CC1,inactive,5.62 µM (active),inactive,inactive,–,–,14.6 µM (active),-4.45,–
COc1ccc(NC(=O)/C=C/c2ccc(Cl)cc2)cc1,inactive,inactive,2.59 µM (active),inactive,–,inactive,inactive,-1.36,–
N#C/C(=C\c1ccc(O)c(O)c1)C(=O)NCc1ccccc1,inactive,inactive,inactive,inactive,–,inactive,inactive,-19.8,–
OC[C@H]1O[C@@H](n2cnc3c(NC4CCCC4)ncnc32)[C@H](O)[C@@H]1O,inactive,inactive,–,inactive,–,–,inactive,-2.89,–
O=c1[nH]c2cc(Cl)c(Cl)cc2[nH]c1=O,inactive,inactive,–,inactive,0.75% (inactive),inactive,inactive,9.5,–
NC(=S)c1ccc[n+]([C@@H]2O[C@@H](COP(=O)([O-])OP(=O)(O)OC[C@H]3O[C@@H](n4cnc5c(N)ncnc54)[C@H](OP(=O)(O)O)[C@@H]3O)C(O)C2O)c1 (stereo partly specified),inactive,inactive,inactive,inactive,–,–,inactive,-6.67,–
CN1CC(=O)N/C1=N/C(=O)Nc1cccc(Cl)c1,inactive,inactive,inactive,inactive,–,–,inactive,-1.94,–
CCc1c(C(=O)NCCc2ccc(N3CCCCC3)cc2)[nH]c2ccc(Cl)cc12,inactive,inactive,inactive,inactive,–,–,inactive,-7.76,–
NO,inactive,inactive,inactive,inactive,–,inactive,inactive,4.95,–
CCCCCCCCCCCCCCCCCC(=O)OC(CC(=O)O)C[N+](C)(C)C (stereo unspecified),inactive,–,inactive,inactive,-0.5% (inactive),inactive,–,–,inactive
C=C[C@H]1CN2CC[C@@H]1C[C@@H]2[C@@H](O)c1ccnc2ccc(OC)cc12,inactive,inactive,inactive,inactive,–,–,inactive,-1.39,–

SMILES,Potency [1],Potency [2],Potency [3],outcome [4],activation [5],Potency [6],Potency [7],viability change [7] [%],Potency [8]
O=C(O)CC1CC(c2ccccc2)=NO1 (stereo unspecified),inactive,inactive,inactive,inactive,–,–,inactive,12.6,–
O=C(CCCCCN1CCN(c2ccccc2-c2ccccc2)CC1)NC1CCCc2ccccc21 (stereo unspecified),inactive,7.08 µM (active),inactive,inactive,–,–,–,–,–
CC(C)NC[C@@H](O)c1ccc(O)c(O)c1,inactive,inactive,inactive,inactive,–,–,inactive,0.444,–
COc1ccccc1N1CCN(CCCCNS(=O)(=O)c2cccc3c(N(C)C)cccc23)CC1,inactive,2 µM (active),inactive,inactive,–,inactive,–,–,–
O=c1[nH]c2cc([N+](=O)[O-])c([N+](=O)[O-])cc2[nH]c1=O,inactive,inactive,inactive,inactive,–,inactive,–,–,–
O=C(/C=C/c1ccc(O)cc1)c1ccc(O)cc1O,inactive,inactive,8.2 µM (active),inactive,–,inactive,inactive,-0.936,–
O=C(/C=C/c1ccc(O)c(O)c1)OCCc1ccccc1,inactive,inactive,20.6 µM (active),inactive,–,inactive,inactive,-1.73,–
C=CC(C)=C[C@@]1(C)SC(=O)C(C)=C1O,inactive,inactive,inactive,inactive,–,–,inactive,1.42,–
O=C(c1cc(O)c(O)c([N+](=O)[O-])c1)c1ccccc1F,inactive,inactive,inactive,inactive,–,inactive,–,–,–
O=[N+]([O-])c1ccc2c(c1)S(=O)(=O)C=C2,inactive,inactive,inactive,inactive,–,–,–,–,–
NC(=O)C1=CN(C2OC(COP(=O)(O)OP(=O)(O)OC[C@H]3O[C@@H](n4cnc5c(N)ncnc54)[C@H](OP(=O)(O)O)[C@@H]3O)C(O)C2O)C=CC1 (stereo partly specified),inactive,inactive,inactive,inactive,–,–,inactive,5.72,–
Cc1cc(NC2CCCCC2)nc(-n2nc(C)cc2C)n1,inactive,inactive,inactive,inactive,–,–,–,–,–
CC(=O)N[C@H](C(=O)O)C(C)(C)SN=O,inactive,inactive,inactive,inactive,–,inactive,inactive,-5,–
COc1ccc2c(c1)CCC1C2CC[C@@]2(C)C1CC[C@@H]2NCCCCCCN1C(=O)CCC1=O (stereo partly specified),inactive,–,inactive,inactive,–,–,inactive,2.91,25.9 µM (active)
CN1CCc2cc(NC(=O)Nc3cccnc3)ccc21,inactive,inactive,–,inactive,-2.62% (inactive),inactive,inactive,-3.61,–
NCCCS(=O)(=O)O,inactive,inactive,–,inactive,0.5% (inactive),inactive,inactive,-7.16,inactive
CCCCCCCCCCCCCCCC(=O)NCC(COP(=O)([O-])OCC[N+](C)(C)C)OCC (stereo unspecified),inactive,10 µM (active),18.3 µM (active),inactive,–,inactive,inactive,10.8,–
CCCC1(C)C(C#N)(C#N)C1(C#N)C#N,inactive,inactive,–,inactive,–,–,–,–,16.4 µM (active)
O=C(O)CC[C@@H](C(=O)O)N1C(=O)c2ccccc2C1=O,–,inactive,inactive,inactive,–,inactive,inactive,9.01,inactive
Oc1ccc(C2CNCc3sccc32)cc1O (stereo unspecified),–,0.199 µM (active),inactive,inactive,1.75% (inactive),inactive,inactive,-11.4,–
